Source: PubChem BioAssay AID1014 (NMMLSC, 2008)
Active and inactive are the calls of the source. No stated cut-off is given here; in the data, active means inhibition of mean fluorescence above about 33%; inactive means the rest.

Experiment: blockers of bacterial quorum-sensing reporter fluorescence – flow cytometry, SAR analogs, SAR follow-up (AID 1014);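 further: Staphylococcus aureus RN6390 with RNAIII-GFP reporter stimulated by AIP; bacteria incubated with compound for 3 hours at 37 °C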
Conditions: at 20 µM, stronger effect = higher value; inhibition of percent positive cells: measured here: percent reporter-positive cells

SMILES | inhibition of mean fluorescence | inhibition of percent positive cells [%]
O=C(Nc1ccc2c(c1)OCO2)C(c1ccccc1)N1CCCCC1 (stereo unspecified) | 40.3% (active) | -0.7
CCOC(=O)c1cnc2c(OC)cccc2c1Nc1ccccc1C(=O)O | -42.9% (inactive) | -1.1
CC1CCCN(C(C(=O)NC2CCCC2)c2cc3c(cc2[N+](=O)[O-])OCO3)C1 (stereo unspecified) | 14.5% (inactive) | -1.7
O=C(Nc1ccc2c(c1)OCO2)C1CCN(C(=O)c2cnn(-c3ccccc3)c2-n2cccc2)CC1 | -13.6% (inactive) | -0.1
COc1ccc(S(=O)(=O)c2nnn3c2nc(Nc2cccc(C)c2)c2ccccc23)cc1 | -7.2% (inactive) | 0.1
COc1cccc(C(=O)NCC(c2cccnc2)N2CCN(c3ccccc3F)CC2)c1 (stereo unspecified) | 7% (inactive) | -1.4
O=C(NC1CCCC1)C(c1cc2c(cc1[N+](=O)[O-])OCO2)N1CCOCC1 (stereo unspecified) | -11.5% (inactive) | -0.1
CCc1ccc(Nc2nc3c(S(=O)(=O)c4ccc(C(C)(C)C)cc4)nnn3c3ccccc23)cc1 | 3.7% (inactive) | -0.1
CCOC(=O)c1c(C)oc2cc(Br)c(O)c(Br)c12 | 55.9% (active) | 0.7
CC1CC(C)CN(C(C(=O)Nc2ccc(C(C)C)cc2)c2cc3c(cc2[N+](=O)[O-])OCO3)C1 (stereo unspecified) | -12.5% (inactive) | -0.1
O=C(O)c1ccccc1Nc1cn2ncc([N+](=O)[O-])c2c(=O)[nH]1 | -1.7% (inactive) | -0.3
CC(C)(C)c1ccc(S(=O)(=O)c2n[nH]n3c2nc(=O)c2ccccc23)cc1 | 13.3% (inactive) | -1.8
Cc1ccc2occ(/C=C/C(=O)c3ccc(O)cc3)c(=O)c2c1 | -0.6% (inactive) | -0.1
